PAD4 inh: human PAD4 inhibitors, primary screen, biochemical, fluorescence polarization, 1536-well format; Protein-arginine deiminase type-4 (Homo sapiens), Q9UM07; recombinant PAD4, RCA probe fluorescence polarization; inhibition, % at 6.36 µM; 0.41% of 330,000 active; AID 485272, 2010;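 active means percent inhibition above a cutoff equal to the mean of all tested compounds plus 3 SD, cut at about 15% in these data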;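 further: 0% = PAD4 with RCA probe and DMSO and 100% = probe without PAD4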
GSTO1 counter: inhibitors of recombinant GSTO1, primary screen, counter-screen for RBBP9 inhibitor project, biochemical, fluorescence polarization | activity-based probe fluorescence polarization | Glutathione S-transferase omega-1 (Homo sapiens), P78417 | inhibition, % at 5.96 µM | 1.1% of 300,000 active;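 active means inhibition above the campaign mean inhibition plus 3 SD, cut at about 35% in these data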;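 further: 0% = GSTO1-1 with DMSO and 100% = wells lacking GSTO1-1 enzyme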
Fam108B inh: mouse Fam108B serine hydrolase inhibitors, primary screen, counter-screen for RBBP9 inhibitor project, biochemical, fluorescence polarization | 0.33% of 300,000 active | recombinant Fam108B, FP-Rh probe fluorescence polarization | AID 1947, 2009 | inhibition, % at 9.51 µM;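 active means inhibition above the screen mean inhibition plus 3 SD, computed separately per campaign, cut at about 18% in these data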;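 further: inhibitors lower polarization as less probe binds the enzyme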
PME-1 primary: PME-1 inhibitors via competitive probe labeling, primary screen, biochemical, fluorescence polarization, FP-Rh probe, HTS; 0.53% of 320,000 active; recombinant PME-1; Protein phosphatase methylesterase 1 (Homo sapiens), Q9Y570; inhibition, % at 5.9 µM;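 active means inhibition above the campaign mean of all compounds plus 3 SD, cut at about 26% in these data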;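 further: competitive labeling of PME-1 active site by serine hydrolase directed probe; 0% = PME-1 with DMSO and 100% = wells lacking PME-1 enzyme; inhibitors block probe labeling so polarization falls and inhibition rises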
Target sequence (Q9Y570 whole entry, looked up): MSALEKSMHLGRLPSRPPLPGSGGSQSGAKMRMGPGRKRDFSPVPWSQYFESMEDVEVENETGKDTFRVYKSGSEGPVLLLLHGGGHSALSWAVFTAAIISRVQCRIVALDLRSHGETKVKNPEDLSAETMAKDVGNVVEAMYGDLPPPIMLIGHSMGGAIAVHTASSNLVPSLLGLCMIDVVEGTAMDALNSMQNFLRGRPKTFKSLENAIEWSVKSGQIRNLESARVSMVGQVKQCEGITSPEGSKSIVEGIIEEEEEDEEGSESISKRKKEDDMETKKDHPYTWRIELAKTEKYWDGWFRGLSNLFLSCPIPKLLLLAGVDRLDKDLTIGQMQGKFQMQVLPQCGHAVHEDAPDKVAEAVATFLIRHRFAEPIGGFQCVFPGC
LYPLA1 counter: LYPLA1 inhibitors, primary screen, counter-screen for PME1 inhibitor project, biochemical, fluorescence polarization, FP-Rh probe ABPP | 0.16% of 320,000 active | recombinant LYPLA1 | inhibition, % at 5.9 µM | Acyl-protein thioesterase 1 (Homo sapiens), O75608;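 active means inhibition above the mean of all tested compounds plus 3 SD, set per campaign, cut at about 14% in these data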;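 further: inhibitors block serine hydrolase probe labeling of LYPLA1 so polarization falls; 0% = enzyme with DMSO and 100% = wells lacking LYPLA1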
LYPLA2 counter: LYPLA2 inhibitors, primary screen, counter-screen for PME1 inhibitor project, biochemical, fluorescence polarization, FP-Rh probe ABPP. recombinant LYPLA2. inhibition, % at 5.9 µM. 0.38% of 320,000 active;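 active means inhibition above the screen-wide mean plus 3 SD, limit set per campaign, cut at about 26% in these data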;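 further: 0% = LYPLA2 with DMSO and 100% = wells lacking LYPLA2 enzyme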
Target sequence (O95372 whole entry, looked up): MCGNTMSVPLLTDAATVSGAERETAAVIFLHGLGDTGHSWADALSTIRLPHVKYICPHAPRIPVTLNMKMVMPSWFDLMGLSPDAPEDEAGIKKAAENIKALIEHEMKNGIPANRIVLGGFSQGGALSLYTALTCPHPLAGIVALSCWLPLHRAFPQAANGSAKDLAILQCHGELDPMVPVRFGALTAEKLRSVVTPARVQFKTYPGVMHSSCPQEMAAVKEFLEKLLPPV
PAD4 FP conf: human PAD4 inhibitors, confirmation, biochemical, fluorescence polarization | shares compounds with PAD4 inh | recombinant PAD4, RCA probe fluorescence polarization | inhibition, % at 6.36 µM | 28% of 1,200 active | AID 488796, 2010;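 active means mean inhibition across replicates above the hit cutoff set by the earlier primary screen, cut at about 15% in these data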;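 further: inhibitors block active-site labeling by the probe so polarization falls; 0% = PAD4 with probe and DMSO and 100% = probe without PAD4 enzyme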
Starred values were filed as active, the others as inactive. Compounds with a hit are over-represented: about 1.8% of the library has one in this group of screens.

`Cc1cc2oc(=O)sc2cc1NS(=O)(=O)c1cccc2cccnc12` gave PAD4 inh 34*, GSTO1 counter 24, Fam108B inh 2, PME-1 primary 3, LYPLA1 counter -6, LYPLA2 counter -3 and PAD4 FP conf 19*.
COC(=O)CCCC1=CC2=CC(=O)C(C)(OC(=O)c3cccs3)C(=O)C2=CN1CCc1ccccn1 (stereo unspecified) was read as PAD4 inh 17*, GSTO1 counter 33, Fam108B inh 4, PME-1 primary 2, LYPLA1 counter 3, LYPLA2 counter 5 and PAD4 FP conf -11.
Screening COc1ccc(C(=O)Nc2nc3ccccc3s2)c(OC)c1 returned PAD4 inh 22*, GSTO1 counter -14, Fam108B inh -9, PME-1 primary -50, LYPLA1 counter -9, LYPLA2 counter -6 and PAD4 FP conf 55*.
`CN(C)S(=O)(=O)c1cccc(NC(=O)CCCc2nc3ccccc3c(=O)[nH]2)c1` gave PAD4 inh 29*, GSTO1 counter -2, Fam108B inh 3, PME-1 primary 12, LYPLA1 counter 2, LYPLA2 counter 3 and PAD4 FP conf 7.
CC(=O)Nc1ccc(C(=O)OCC(=O)c2cccc([N+](=O)[O-])c2)cc1 was read as PAD4 inh -1, GSTO1 counter -2, Fam108B inh -3, PME-1 primary 2, LYPLA1 counter 4 and LYPLA2 counter 21.
CCN(CC)c1ccc(C2NCC(c3ccc([N+](=O)[O-])cc3)O2)cc1 (stereo unspecified) was read as PAD4 inh -1, GSTO1 counter 17, Fam108B inh -1, PME-1 primary -6, LYPLA1 counter -5 and LYPLA2 counter -3.
`COC(=O)C(Nc1ccccc1Cl)(c1cc(C)c(O)c(C)c1)C(F)(F)F` (stereo unspecified) gave PAD4 inh -5, GSTO1 counter -4, Fam108B inh 2, PME-1 primary 1, LYPLA1 counter 2 and LYPLA2 counter 2.
Cc1ccc(C(C[N+](=O)[O-])c2c(C)[nH]n(-c3ccccc3)c2=O)cc1 (stereo unspecified) was read as PAD4 inh 17*, GSTO1 counter 76*, Fam108B inh 5, PME-1 primary 2, LYPLA1 counter -3, LYPLA2 counter -4 and PAD4 FP conf -4.
Screening O=C(CN1CCCC1c1cccs1)Nc1cccc(S(=O)(=O)N2CCCC2)c1 (stereo unspecified) returned PAD4 inh 1, PME-1 primary -2, LYPLA1 counter -1 and LYPLA2 counter -6.
For CCc1nnc(N/N=C/c2cccs2)n1N the results were PAD4 inh 34*, GSTO1 counter 17, Fam108B inh 1, PME-1 primary -1, LYPLA1 counter 1, LYPLA2 counter -5 and PAD4 FP conf -6.
For O=C(NCCCN1CCOCC1)C1Cc2c(ccc3ccccc23)O1 (stereo unspecified) the results were PAD4 inh -2, GSTO1 counter 1, Fam108B inh 1, PME-1 primary 2, LYPLA1 counter 0 and LYPLA2 counter 4.
For Cc1ccccc1OCCC(=O)OCC(=O)NNC(=O)c1cccs1 the results were PAD4 inh 0, PME-1 primary -1, LYPLA1 counter 0 and LYPLA2 counter 5.
O=[N+]([O-])c1cc(C2Nc3cccc4cccc(c34)N2)ccc1Cl was read as PAD4 inh 3, GSTO1 counter 10, Fam108B inh 1, PME-1 primary 18, LYPLA1 counter -15 and LYPLA2 counter -11.
Screening Cc1ccc(NC(=O)CCc2ccc(C)o2)c(C)c1 returned PAD4 inh 5, GSTO1 counter 8, Fam108B inh -4, PME-1 primary -4, LYPLA1 counter -6 and LYPLA2 counter -12.
For COc1cccc(-c2cc(=O)[nH][nH]2)c1 the results were PAD4 inh 38*, GSTO1 counter 17, Fam108B inh -4, PME-1 primary -1, LYPLA1 counter -1, LYPLA2 counter 0 and PAD4 FP conf -5.
`CN(C)c1cccc(O)c1` gave PAD4 inh 22*, PME-1 primary -6, LYPLA1 counter 1, LYPLA2 counter 7 and PAD4 FP conf 2.
For CC(C)CC(NS(=O)(=O)c1ccccc1)C(=O)O (stereo unspecified) the results were PAD4 inh 1, GSTO1 counter 4, Fam108B inh -2, PME-1 primary -5, LYPLA1 counter -2 and LYPLA2 counter 3.
Screening CCCCCC(=O)N(Cc1ccccc1)c1c(N)n(CCOC)c(=O)[nH]c1=O returned PAD4 inh 38*, GSTO1 counter -2, Fam108B inh 3, PME-1 primary -3, LYPLA1 counter -3, LYPLA2 counter 2 and PAD4 FP conf 4.
`CCOC(=O)c1sc2nc(CSc3ccccc3)nc(N3CCC(C(N)=O)CC3)c2c1C` gave PAD4 inh 40*, GSTO1 counter -7, Fam108B inh 1, PME-1 primary 2, LYPLA1 counter -1, LYPLA2 counter 0 and PAD4 FP conf -1.
`C/C(=C\C(=O)c1ccc(F)cc1)Nc1ccc(N2CCOCC2)cc1` gave PAD4 inh 39*, GSTO1 counter 8, Fam108B inh 12, PME-1 primary 2, LYPLA1 counter 1, LYPLA2 counter 4 and PAD4 FP conf 7.
For Cc1cc(OC(C)C(=O)N2C[C@H]3C[C@@H](C2)c2cccc(=O)n2C3)c2c(C)c(C)c(=O)oc2c1 (stereo partly specified) the results were PAD4 inh -3, GSTO1 counter -1, Fam108B inh 0, PME-1 primary -2, LYPLA1 counter 2 and LYPLA2 counter 5.
N#CCCn1[nH]c(-c2ccccc2)cc1=O was read as PAD4 inh 51*, GSTO1 counter 39*, Fam108B inh -2, PME-1 primary 2, LYPLA1 counter -2, LYPLA2 counter -2 and PAD4 FP conf 3.
Screening O=c1c2ccccc2ncn1CCCSc1ccccc1 returned PAD4 inh -3, GSTO1 counter 3, Fam108B inh -6, PME-1 primary 3, LYPLA1 counter -3 and LYPLA2 counter 3.
Screening CCOc1ccccc1C(=O)Nc1cccc(-c2nnc(-c3ccccc3)o2)c1 returned PAD4 inh -1, GSTO1 counter 2, Fam108B inh -8, PME-1 primary 0, LYPLA1 counter -4 and LYPLA2 counter 1.

Bioassay records (PubChem)
